Experimental data published in ChEMBL document CHEMBL1961873, “Compounds: GSK PKIS; Assays: Nanosyn kinase panel” (2012).

Assays:
[1] = target: T1, Serine/threonine-protein kinase Nek9 (Homo sapiens) (UniProt Q8TD19); conditions: at 1 µM;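 also: each value is a mean percent inhibition of NEK9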
T1 sequence (whole entry): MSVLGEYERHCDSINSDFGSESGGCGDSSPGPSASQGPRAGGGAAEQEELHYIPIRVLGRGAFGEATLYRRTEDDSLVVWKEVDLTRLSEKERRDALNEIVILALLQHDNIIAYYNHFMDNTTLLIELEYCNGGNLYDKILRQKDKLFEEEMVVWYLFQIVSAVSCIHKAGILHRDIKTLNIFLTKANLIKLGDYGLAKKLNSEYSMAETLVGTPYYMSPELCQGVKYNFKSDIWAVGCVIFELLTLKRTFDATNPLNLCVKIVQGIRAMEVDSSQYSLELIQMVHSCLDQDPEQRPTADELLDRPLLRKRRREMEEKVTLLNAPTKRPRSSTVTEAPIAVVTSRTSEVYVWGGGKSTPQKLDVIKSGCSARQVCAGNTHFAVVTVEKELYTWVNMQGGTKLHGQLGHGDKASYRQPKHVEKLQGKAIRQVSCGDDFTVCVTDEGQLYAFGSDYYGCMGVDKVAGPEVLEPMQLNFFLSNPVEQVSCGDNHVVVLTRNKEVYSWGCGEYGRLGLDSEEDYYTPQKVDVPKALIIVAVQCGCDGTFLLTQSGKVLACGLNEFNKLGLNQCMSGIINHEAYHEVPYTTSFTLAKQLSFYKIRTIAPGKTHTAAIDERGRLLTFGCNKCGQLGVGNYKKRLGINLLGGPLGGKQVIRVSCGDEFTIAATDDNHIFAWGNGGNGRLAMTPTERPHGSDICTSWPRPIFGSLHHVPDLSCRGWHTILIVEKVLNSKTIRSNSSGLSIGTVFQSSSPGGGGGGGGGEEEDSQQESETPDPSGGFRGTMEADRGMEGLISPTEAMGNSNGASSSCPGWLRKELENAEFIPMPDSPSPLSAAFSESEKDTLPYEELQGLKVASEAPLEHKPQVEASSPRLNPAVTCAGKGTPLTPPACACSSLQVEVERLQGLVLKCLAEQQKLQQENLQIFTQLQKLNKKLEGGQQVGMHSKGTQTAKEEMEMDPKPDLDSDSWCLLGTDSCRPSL

[2] = target: Serine/threonine-protein kinase PLK1 (Homo sapiens) (UniProt P53350); conditions: at 0.1 µM
Sequence of Serine/threonine-protein kinase PLK1 (Homo sapiens) (P53350 whole entry): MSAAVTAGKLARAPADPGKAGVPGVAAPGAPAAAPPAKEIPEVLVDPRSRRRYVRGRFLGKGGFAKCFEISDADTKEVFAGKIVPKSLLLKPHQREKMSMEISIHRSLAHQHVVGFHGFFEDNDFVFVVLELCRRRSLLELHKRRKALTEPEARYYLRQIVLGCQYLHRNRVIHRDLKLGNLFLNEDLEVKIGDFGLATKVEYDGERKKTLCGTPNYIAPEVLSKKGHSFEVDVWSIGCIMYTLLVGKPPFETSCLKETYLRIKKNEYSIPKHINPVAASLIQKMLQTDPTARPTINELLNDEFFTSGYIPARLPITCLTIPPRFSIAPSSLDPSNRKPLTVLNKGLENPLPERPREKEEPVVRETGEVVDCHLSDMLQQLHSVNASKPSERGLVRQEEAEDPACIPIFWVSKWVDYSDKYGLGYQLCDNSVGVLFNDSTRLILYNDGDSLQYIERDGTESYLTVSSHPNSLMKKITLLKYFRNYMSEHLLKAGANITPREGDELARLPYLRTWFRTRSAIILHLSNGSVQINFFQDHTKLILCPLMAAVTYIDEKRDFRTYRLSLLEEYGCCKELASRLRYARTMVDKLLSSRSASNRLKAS

[3] = target: Serine/threonine-protein kinase PLK1 (Homo sapiens) (UniProt P53350); conditions: at 1 µM
[4] = target: T2, Dual specificity protein kinase TTK (Homo sapiens) (UniProt P33981); conditions: at 0.1 µM
T2 sequence (whole entry): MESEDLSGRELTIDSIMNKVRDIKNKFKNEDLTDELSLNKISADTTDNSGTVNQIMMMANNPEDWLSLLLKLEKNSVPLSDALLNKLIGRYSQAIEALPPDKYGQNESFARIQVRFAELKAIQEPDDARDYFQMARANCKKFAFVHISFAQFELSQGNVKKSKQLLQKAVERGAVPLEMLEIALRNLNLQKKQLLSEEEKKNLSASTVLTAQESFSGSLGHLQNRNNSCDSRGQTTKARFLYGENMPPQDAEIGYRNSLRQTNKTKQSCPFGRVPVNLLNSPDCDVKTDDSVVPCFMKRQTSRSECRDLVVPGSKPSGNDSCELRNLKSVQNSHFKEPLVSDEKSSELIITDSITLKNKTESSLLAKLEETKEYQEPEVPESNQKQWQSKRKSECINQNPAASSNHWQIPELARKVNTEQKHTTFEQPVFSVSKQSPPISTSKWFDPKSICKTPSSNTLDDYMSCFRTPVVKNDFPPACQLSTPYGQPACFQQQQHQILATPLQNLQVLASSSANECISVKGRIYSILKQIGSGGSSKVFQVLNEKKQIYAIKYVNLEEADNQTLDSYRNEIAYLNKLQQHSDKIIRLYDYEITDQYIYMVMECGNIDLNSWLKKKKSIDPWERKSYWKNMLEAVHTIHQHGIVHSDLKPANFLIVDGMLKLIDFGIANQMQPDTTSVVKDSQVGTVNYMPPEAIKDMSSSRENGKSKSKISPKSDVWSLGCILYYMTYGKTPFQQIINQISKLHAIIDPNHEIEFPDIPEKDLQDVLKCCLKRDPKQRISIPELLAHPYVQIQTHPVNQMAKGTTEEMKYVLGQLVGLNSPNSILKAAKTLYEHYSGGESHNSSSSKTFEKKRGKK

[5] = test system: T3, Receptor-type tyrosine-protein kinase FLT3 (Homo sapiens), P36888 [D835Y]; conditions: at 1 µM
T3 sequence (whole entry): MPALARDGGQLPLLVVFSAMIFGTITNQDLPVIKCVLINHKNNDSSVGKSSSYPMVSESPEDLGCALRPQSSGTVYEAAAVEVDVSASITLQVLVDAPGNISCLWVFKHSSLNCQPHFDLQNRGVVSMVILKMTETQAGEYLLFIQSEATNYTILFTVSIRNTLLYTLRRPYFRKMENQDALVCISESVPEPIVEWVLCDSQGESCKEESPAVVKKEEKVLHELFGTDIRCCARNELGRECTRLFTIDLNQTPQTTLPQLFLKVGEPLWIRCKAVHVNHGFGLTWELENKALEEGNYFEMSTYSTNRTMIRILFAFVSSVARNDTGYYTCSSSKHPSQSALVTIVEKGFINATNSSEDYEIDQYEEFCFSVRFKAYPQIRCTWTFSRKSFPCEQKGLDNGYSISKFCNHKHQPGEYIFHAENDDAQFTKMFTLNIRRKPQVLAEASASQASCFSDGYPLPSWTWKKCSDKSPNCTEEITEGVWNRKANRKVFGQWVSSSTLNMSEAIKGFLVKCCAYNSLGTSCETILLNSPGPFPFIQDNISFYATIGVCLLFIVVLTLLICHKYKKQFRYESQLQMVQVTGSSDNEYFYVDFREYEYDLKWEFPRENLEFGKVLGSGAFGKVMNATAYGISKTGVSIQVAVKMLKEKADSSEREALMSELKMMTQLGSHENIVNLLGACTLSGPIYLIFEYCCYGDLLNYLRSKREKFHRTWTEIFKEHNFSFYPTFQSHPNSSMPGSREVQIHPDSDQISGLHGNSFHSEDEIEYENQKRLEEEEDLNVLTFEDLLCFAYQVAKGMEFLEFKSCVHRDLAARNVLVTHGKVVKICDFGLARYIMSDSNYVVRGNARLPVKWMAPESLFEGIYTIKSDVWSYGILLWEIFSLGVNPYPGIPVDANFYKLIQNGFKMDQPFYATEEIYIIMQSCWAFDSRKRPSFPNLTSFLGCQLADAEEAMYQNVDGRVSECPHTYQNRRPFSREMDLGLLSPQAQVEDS

[6] = target: Vascular endothelial growth factor receptor 3 (Homo sapiens) (UniProt P35916); conditions: at 0.1 µM
Sequence of Vascular endothelial growth factor receptor 3 (Homo sapiens) (P35916 whole entry): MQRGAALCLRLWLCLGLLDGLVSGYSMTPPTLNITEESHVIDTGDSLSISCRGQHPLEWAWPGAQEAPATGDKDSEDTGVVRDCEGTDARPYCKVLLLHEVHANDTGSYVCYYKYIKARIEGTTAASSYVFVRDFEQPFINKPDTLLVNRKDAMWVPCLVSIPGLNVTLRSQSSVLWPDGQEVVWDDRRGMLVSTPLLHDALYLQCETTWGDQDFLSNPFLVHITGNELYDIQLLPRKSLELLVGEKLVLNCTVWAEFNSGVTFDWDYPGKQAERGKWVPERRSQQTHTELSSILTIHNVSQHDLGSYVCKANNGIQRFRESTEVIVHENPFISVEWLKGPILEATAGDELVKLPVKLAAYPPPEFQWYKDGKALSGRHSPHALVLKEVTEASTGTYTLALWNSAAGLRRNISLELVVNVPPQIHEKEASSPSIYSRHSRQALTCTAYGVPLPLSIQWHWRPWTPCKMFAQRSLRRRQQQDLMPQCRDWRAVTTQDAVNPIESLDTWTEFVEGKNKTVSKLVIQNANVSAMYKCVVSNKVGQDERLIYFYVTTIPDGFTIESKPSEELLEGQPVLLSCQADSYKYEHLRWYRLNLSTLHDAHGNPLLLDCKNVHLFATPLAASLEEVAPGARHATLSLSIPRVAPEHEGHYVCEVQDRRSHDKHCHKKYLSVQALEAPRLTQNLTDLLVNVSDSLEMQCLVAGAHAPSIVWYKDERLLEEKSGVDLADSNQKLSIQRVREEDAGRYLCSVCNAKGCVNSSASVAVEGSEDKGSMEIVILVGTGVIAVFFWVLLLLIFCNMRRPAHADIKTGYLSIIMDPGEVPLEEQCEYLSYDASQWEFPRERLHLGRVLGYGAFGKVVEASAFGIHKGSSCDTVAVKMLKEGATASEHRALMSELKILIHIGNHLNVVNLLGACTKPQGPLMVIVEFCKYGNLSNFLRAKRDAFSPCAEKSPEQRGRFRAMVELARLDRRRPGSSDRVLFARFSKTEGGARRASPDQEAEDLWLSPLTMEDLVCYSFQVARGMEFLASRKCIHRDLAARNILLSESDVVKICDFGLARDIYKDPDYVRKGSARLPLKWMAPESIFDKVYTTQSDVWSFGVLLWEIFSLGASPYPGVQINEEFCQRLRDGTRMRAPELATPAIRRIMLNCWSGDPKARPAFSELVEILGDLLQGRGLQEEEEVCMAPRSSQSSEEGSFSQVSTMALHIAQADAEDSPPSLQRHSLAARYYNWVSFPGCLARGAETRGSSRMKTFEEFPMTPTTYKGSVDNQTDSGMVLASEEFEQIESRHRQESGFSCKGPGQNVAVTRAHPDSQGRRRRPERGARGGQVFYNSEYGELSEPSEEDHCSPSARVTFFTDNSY

[7] = target: Vascular endothelial growth factor receptor 3 (Homo sapiens) (UniProt P35916); conditions: at 1 µM
[8] = target: Macrophage colony-stimulating factor 1 receptor (Homo sapiens) (UniProt P07333); conditions: at 0.1 µM
Sequence of Macrophage colony-stimulating factor 1 receptor (Homo sapiens) (P07333 whole entry): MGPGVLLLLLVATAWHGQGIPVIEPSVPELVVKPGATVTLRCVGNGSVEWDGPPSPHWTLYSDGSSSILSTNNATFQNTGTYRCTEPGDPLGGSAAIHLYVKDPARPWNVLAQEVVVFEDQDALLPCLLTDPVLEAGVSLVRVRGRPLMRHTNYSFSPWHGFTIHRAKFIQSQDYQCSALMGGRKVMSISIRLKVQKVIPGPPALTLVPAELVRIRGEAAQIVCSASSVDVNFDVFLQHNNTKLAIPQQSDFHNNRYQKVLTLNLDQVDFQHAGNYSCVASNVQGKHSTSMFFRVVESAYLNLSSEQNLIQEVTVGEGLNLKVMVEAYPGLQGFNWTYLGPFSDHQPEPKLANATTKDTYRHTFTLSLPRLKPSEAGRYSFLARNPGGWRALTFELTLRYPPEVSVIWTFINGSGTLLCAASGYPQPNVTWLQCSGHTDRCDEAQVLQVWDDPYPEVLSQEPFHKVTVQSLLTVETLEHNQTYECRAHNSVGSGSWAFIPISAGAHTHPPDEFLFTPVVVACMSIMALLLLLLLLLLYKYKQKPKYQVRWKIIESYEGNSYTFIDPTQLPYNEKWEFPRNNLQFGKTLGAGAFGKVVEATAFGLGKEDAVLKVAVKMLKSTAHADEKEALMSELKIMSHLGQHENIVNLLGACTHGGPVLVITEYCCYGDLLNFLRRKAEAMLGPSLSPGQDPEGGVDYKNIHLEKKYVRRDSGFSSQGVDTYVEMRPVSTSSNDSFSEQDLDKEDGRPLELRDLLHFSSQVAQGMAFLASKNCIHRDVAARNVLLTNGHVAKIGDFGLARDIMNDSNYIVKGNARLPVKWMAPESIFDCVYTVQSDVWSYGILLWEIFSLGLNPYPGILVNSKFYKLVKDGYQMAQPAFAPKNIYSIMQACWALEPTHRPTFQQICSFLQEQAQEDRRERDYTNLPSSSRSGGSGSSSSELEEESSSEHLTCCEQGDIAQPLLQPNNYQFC

[9] = target: Macrophage colony-stimulating factor 1 receptor (Homo sapiens) (UniProt P07333); conditions: at 1 µM
[10] = target: Tyrosine-protein kinase Fyn (Homo sapiens) (UniProt P06241); conditions: at 0.1 µM
Sequence of Tyrosine-protein kinase Fyn (Homo sapiens) (P06241 2-537 limits assumed): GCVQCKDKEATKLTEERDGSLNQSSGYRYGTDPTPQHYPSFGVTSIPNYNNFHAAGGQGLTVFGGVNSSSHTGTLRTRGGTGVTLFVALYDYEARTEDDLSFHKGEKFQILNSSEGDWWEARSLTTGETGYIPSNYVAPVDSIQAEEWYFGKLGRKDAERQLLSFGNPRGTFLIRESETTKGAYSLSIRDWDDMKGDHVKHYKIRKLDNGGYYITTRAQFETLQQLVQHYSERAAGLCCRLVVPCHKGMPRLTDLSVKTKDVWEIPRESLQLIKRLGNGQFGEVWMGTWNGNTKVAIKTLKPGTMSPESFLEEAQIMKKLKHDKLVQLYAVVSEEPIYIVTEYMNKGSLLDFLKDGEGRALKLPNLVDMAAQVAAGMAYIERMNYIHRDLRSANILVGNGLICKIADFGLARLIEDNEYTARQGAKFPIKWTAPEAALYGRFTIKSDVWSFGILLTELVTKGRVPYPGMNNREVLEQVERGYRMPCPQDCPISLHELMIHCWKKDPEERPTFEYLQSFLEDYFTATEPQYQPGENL

Structure (SMILES): COC(=O)Nc1nc2cc(Oc3cccc(NC(=O)Nc4cc(C(F)(F)F)ccc4F)c3)ccc2[nH]1
- inhibition [1]: 0.95%
- inhibition [2]: 1.57%
- inhibition [3]: 0.56%
- inhibition [4]: 0.37%
- inhibition [5]: 0.94%
- inhibition [6]: 1.33%
- inhibition [7]: 11.4%
- inhibition [8]: 4.37%
- inhibition [9]: 27.8%
- inhibition [10]: 1.12%

Structure (SMILES): CS(=O)(=O)CCN(CC#N)Cc1ccc(-c2ccc3ncnc(Nc4ccc(OCc5cccc(F)c5)c(Cl)c4)c3c2)o1
- inhibition [1]: 3.24%
- inhibition [2]: 4.17%
- inhibition [3]: 2.97%
- inhibition [4]: 2.64%
- inhibition [5]: 0.21%
- inhibition [6]: -3.53%
- inhibition [7]: -8.49%
- inhibition [8]: 1.14%
- inhibition [9]: 5.44%
- inhibition [10]: -3.25%

Structure (SMILES): CC(C)=Cc1cccc2c1/C(=N/Nc1ccc(S(N)(=O)=O)cc1)C(=O)N2
- inhibition [1]: 1.52%
- inhibition [2]: -0.43%
- inhibition [3]: 0.59%
- inhibition [4]: 11.7%
- inhibition [5]: 66.6%
- inhibition [6]: 4.82%
- inhibition [7]: 46.6%
- inhibition [8]: 41.8%
- inhibition [9]: 86.8%
- inhibition [10]: 4.49%

Structure (SMILES): Nc1nc(-c2ccc3c(c2)C(=Cc2cc(Br)c(O)c(Br)c2)C(=O)N3)cs1
- inhibition [1]: 8.59%
- inhibition [2]: 0.43%
- inhibition [3]: 3.62%
- inhibition [4]: 2.39%
- inhibition [5]: 3.47%
- inhibition [6]: 4.68%
- inhibition [7]: 6.47%
- inhibition [8]: -1.81%
- inhibition [9]: 2.56%
- inhibition [10]: -0.03%

Structure (SMILES): CCn1c(-c2nonc2N)nc2cncc(C(=O)N3CC[C@H](N)C3)c21
- inhibition [1]: 19.1%
- inhibition [2]: 4.34%
- inhibition [3]: 8.01%
- inhibition [4]: 16%
- inhibition [5]: -5.46%
- inhibition [6]: 5.85%
- inhibition [7]: 7.41%
- inhibition [8]: 1.27%
- inhibition [9]: 3.01%
- inhibition [10]: 3.5%

Structure (SMILES): CCn1c(-c2nonc2N)nc2ccncc21
- inhibition [1]: 5.33%
- inhibition [2]: 1.68%
- inhibition [3]: 2.44%
- inhibition [4]: 3.2%
- inhibition [5]: 0.13%
- inhibition [6]: 2.12%
- inhibition [7]: 2.74%
- inhibition [8]: 0.3%
- inhibition [9]: 0%
- inhibition [10]: 2.62%

Structure (SMILES): NS(=O)(=O)c1cccc(-c2ccc3c(NC(=O)C4CC4)n[nH]c3c2)c1
- inhibition [1]: 2.04%
- inhibition [2]: 0.99%
- inhibition [3]: -1.05%
- inhibition [4]: -4.5%
- inhibition [5]: -1.12%
- inhibition [6]: 2.99%
- inhibition [7]: 5.11%
- inhibition [8]: -0.02%
- inhibition [9]: 2.28%
- inhibition [10]: 1.2%

Structure (SMILES): CN1CCC(C(=O)Nc2n[nH]c3nnc(-c4ccccc4)cc23)CC1
- inhibition [1]: 19.2%
- inhibition [2]: 6.37%
- inhibition [3]: 4.03%
- inhibition [4]: 12.6%
- inhibition [5]: -2.63%
- inhibition [6]: 2.1%
- inhibition [7]: 3.3%
- inhibition [8]: 0.38%
- inhibition [9]: 3.05%
- inhibition [10]: 0.66%

Structure (SMILES): Cc1nn(C)c2cc(N(C)c3ccnc(Nc4cccc(S(N)(=O)=O)c4)n3)ccc12
- inhibition [1]: 13.1%
- inhibition [2]: 2.85%
- inhibition [3]: 3.39%
- inhibition [4]: 13%
- inhibition [5]: 11.9%
- inhibition [6]: 15.6%
- inhibition [7]: 62.9%
- inhibition [8]: 75.5%
- inhibition [9]: 93.9%
- inhibition [10]: 4.56%

Structure (SMILES): Cc1cccc(-c2n[nH]cc2-c2ccc3ncccc3n2)n1
- inhibition [1]: 4.16%
- inhibition [2]: 0.53%
- inhibition [3]: 3.07%
- inhibition [4]: 2.51%
- inhibition [5]: -2.35%
- inhibition [6]: 4.9%
- inhibition [7]: 39.4%
- inhibition [8]: 2.38%
- inhibition [9]: 2.47%
- inhibition [10]: 0.64%

Structure (SMILES): O=C(Nc1n[nH]c2nc(-c3ccco3)c(Br)cc12)C1CC1
- inhibition [1]: 3.52%
- inhibition [2]: 4.46%
- inhibition [3]: 4.35%
- inhibition [4]: 4.94%
- inhibition [5]: 5.36%
- inhibition [6]: 1.95%
- inhibition [7]: 9.43%
- inhibition [8]: 0.44%
- inhibition [9]: 1.78%
- inhibition [10]: 3.33%

Structure (SMILES): O=C1NC(=O)C(c2ccccc2Cl)=C1Nc1cccc(O)c1
- inhibition [1]: -5.12%
- inhibition [2]: 3.44%
- inhibition [3]: 3.38%
- inhibition [4]: 2.7%
- inhibition [5]: 3.87%
- inhibition [6]: 3.25%
- inhibition [7]: 3.79%
- inhibition [8]: -1.08%
- inhibition [9]: 2.71%
- inhibition [10]: 1.1%

Structure (SMILES): COc1cc2ncn(-c3cc(OCc4ccccc4Cl)c(C(N)=O)s3)c2cc1OC
- inhibition [1]: 55.5%
- inhibition [2]: 93.8%
- inhibition [3]: 96.3%
- inhibition [4]: 2.78%
- inhibition [5]: 9.43%
- inhibition [6]: 11.9%
- inhibition [7]: 54.8%
- inhibition [8]: 1.91%
- inhibition [9]: 23.7%
- inhibition [10]: 2.79%

Structure (SMILES): COc1ccc2cc(-c3c(-c4ccncc4)nc(-c4ccc([S+](C)[O-])cc4)n3C)ccc2c1 (stereo not given)
- inhibition [1]: 0.29%
- inhibition [2]: 1.98%
- inhibition [3]: 4.45%
- inhibition [4]: 4.12%
- inhibition [5]: 5.59%
- inhibition [6]: 1.55%
- inhibition [7]: 0.4%
- inhibition [8]: -0.21%
- inhibition [9]: -0.69%
- inhibition [10]: 3.05%

Structure (SMILES): COc1ccc(-c2coc3ncnc(N)c23)cc1
- inhibition [1]: 6.24%
- inhibition [2]: 3.82%
- inhibition [3]: 3.47%
- inhibition [4]: 10.9%
- inhibition [5]: -3.79%
- inhibition [6]: 0.69%
- inhibition [7]: -0.08%
- inhibition [8]: 4.17%
- inhibition [9]: 2.83%
- inhibition [10]: 0.65%

Structure (SMILES): CS(=O)(=O)CCNCc1ccc(-c2ccc3ncnc(Nc4ccc(OCc5ccccc5)c(Cl)c4)c3c2)o1
- inhibition [1]: 4.02%
- inhibition [2]: 2.44%
- inhibition [3]: 2.99%
- inhibition [4]: 4.06%
- inhibition [5]: -0.19%
- inhibition [6]: 3.02%
- inhibition [7]: 2.54%
- inhibition [8]: -2.83%
- inhibition [9]: 10%
- inhibition [10]: 2.44%

Structure (SMILES): O=C1Nc2ccc(C(=O)c3ccco3)cc2C1=Cc1cc(Cl)c(O)c(Cl)c1
- inhibition [1]: 5.76%
- inhibition [2]: 9.81%
- inhibition [3]: 43.2%
- inhibition [4]: 10.9%
- inhibition [5]: 29.9%
- inhibition [6]: 6.18%
- inhibition [7]: 12.3%
- inhibition [8]: 26.3%
- inhibition [9]: 74%
- inhibition [10]: 3.62%
